Our source for the composite z-score, z-score and composite Z-score values is PubChem BioAssay.

Calls of active or inactive are those of the source.

For test [1], the system named is Human papillomavirus type 1a protein E7 (residues 44-93). Kind of test: HPV1a E7 fragment binders on microarrays, primary screen, biochemical, small-molecule microarray, residues 44-93, 635 nm fluorescence (AID 1108).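 Note: E7 fragment applied at 1 µg/mL in TBST for 1 h at 4 C; score combines spot fluorescence with its signal to noise ratio.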 The settings on record: small-molecule microarray binding, fluorescence 635 nm; higher = more signal.
Test [2] can be described thus: modulators of HCV replicon luciferase signal, primary screen, HCV replication inhibitor project, Huh7 cells, luciferase reporter (AID 1109).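 Note: huh7 hepatoma cells harbouring a luciferase neomycin HCV replicon reporter; luciferase luminescence as measure of HCV replicon replication; test concentration not given here.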 The settings on record: 48 h, higher = more signal. On the technique in general: Replicon systems follow genome replication, usually without infectious particles.
Test [3] has as its target Left-right determination factor 2 (Homo sapiens) (UniProt O00292). Kind of test: LEFTY2 binders on small-molecule microarrays, primary screen, biochemical, small-molecule microarray, 635 nm fluorescence scan (AID 1110). The settings on record: LEFTY2 binding, higher = more signal.
Test [4] has as its target Calmodulin-1 (Homo sapiens) (UniProt P0DP23). Kind of test: CALM1 binders on microarrays, EGTA buffer, profiling panel, biochemical, small-molecule microarray, Cy5-labelled CALM1 (AID 1111).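 Note: labelled calmodulin applied in Tris saline Tween buffer holding calcium plus EGTA and DTT.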 The settings on record: Cy5-CALM1 binding fluorescence, higher = more signal.
Test [5] shares this target. Put plainly: calcium-bound CALM1 binders on microarrays, profiling panel, artefact control for SMM control-protein annotation, biochemical, small-molecule microarray, Cy5-labelled CALM1, plus calcium (AID 1112).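 Note: score merges spot fluorescence with signal to noise from triplicate slides.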 The settings on record: Cy5-CALM1 binding fluorescence, higher = more signal.
The nature of test [6]: small-molecule microarray binders of probe aWnt5a, primary screen, biochemical, biotinylated probe, 635/667 nm fluorescence (AID 1113).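 Note: score merges 667 nm fluorescence intensity with signal-to-noise per printed feature.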 The settings on record: higher = more signal.
Test [7] is described as follows: small-molecule microarray binders of probe aShh, primary screen, biochemical, biotinylated probe, 635/667 nm fluorescence (AID 1114).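 Note: probe is biotin-labelled aShh protein from a stem cell growth factor screen; measures binding of labelled protein to compounds printed on the slide; score merges feature fluorescence at 667 nm with signal-to-noise.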 The settings on record: higher = more signal.
The nature of test [8]: small-molecule microarray binders of probe aNog, primary screen, biochemical, biotinylated probe, 635/667 nm fluorescence (AID 1115).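 Note: probe is biotinylated aNog protein used at 0.15 µg/mL for 1 h at 4 C; z-score combines 667 nm fluorescence of each spot with its signal to noise.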 The settings on record: higher = more signal.
Test [9] has as its target Torsin-1A-interacting protein 1 (Homo sapiens) (UniProt Q5JTV8). Kind of test: LAP1 binders from COS7 cell lysate, primary screen, small-molecule microarray, 635/667 nm fluorescence (AID 1116). The settings on record: COS7-hLAP1 lysate binding, 635 nm fluorescence, higher = more signal.
Test [10] concerns the target Alpha-bungarotoxin (Bungarus multicinctus) (UniProt P60615). Put plainly: alpha-bungarotoxin binders on microarray, profiling panel, artefact control for SMM control protein annotation, biochemical, small-molecule microarray, Alexa647 label, 635/667 nm fluorescence (AID 1117). The settings on record: alpha-BTX-A647 binding fluorescence, higher = more signal.
Test [11] addresses Albumin (Bos taurus) (UniProt P02769). Put plainly: bovine serum albumin binders on microarray, profiling panel, artefact control for SMM control protein annotation, biochemical, small-molecule microarray, Alexa647 label, 635/667 nm fluorescence (AID 1118).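 Note: score merges 667 nm emission intensity and signal-to-noise per printed compound spot.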 The settings on record: BSA-A647 binding, fluorescence 635 nm, higher = more signal.
A short description of test [12]: small-molecule microarray binders of probe aXIP, primary screen, biochemical, NeuroSMM set, 635/667 nm fluorescence (AID 1119).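 Note: probe is the protein aXip251-270 applied at 1 µg/mL to compound-printed slides; binding of probe to printed compounds measured as 667 nm fluorescence plus signal to noise.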 The settings on record: higher = more signal, called active from +8 up or from −8 down.
The nature of test [13]: small-molecule binders of probe aNOTCH3, primary screen, biochemical, small-molecule microarray, 635/667 nm fluorescence (AID 1120).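 Note: probe is a biotin-tagged antibody raised against NOTCH3 rather than NOTCH3 protein; score merges spot fluorescence near 667 nm with spot signal to noise.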 The settings on record: higher = more signal.
Test [14] can be described thus: small-molecule binders of probe aNOTCH2, primary screen, biochemical, small-molecule microarray, 635/667 nm fluorescence (AID 1121).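 Note: score merges feature fluorescence read at 667 nm with its signal to noise.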 The settings on record: higher = more signal.
Test [15] addresses Carbonic anhydrase 2 (Homo sapiens) (UniProt P00918). Kind of test: CAII small-molecule binders, profiling panel, biochemical, small-molecule microarray, Alexa647-labelled CAII (AID 1122). The settings on record: CAII-A647 binding fluorescence, higher = more signal.
Test [16] is described as follows: COS7 lysate on small-molecule microarray, probe aHis, 635 nm (AID 1123).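 Note: z-score combines 667nm fluorescence intensity with signal-to-noise per printed compound spot.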 The settings on record: COS7 cell lysate, fluorescence, higher = more signal.
The nature of test [17]: compound binding in COS7 lysate, probe aLAP1, primary screen, cell lysate, small-molecule microarray (AID 1124).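 Note: lysate comes from COS7 cells expressing LAP1 and is applied at 0.3 µg/mL; score merges spot fluorescence near 667 nm with signal-to-noise over triplicate slides.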 The settings on record: probe aLAP1, fluorescence, higher = more signal.
The test system of test [18] is Sam68 (KHDRBS1). Kind of test: Sam68 small-molecule binders, primary screen, biochemical, small-molecule microarray, 635 nm fluorescence (AID 1125).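 Note: score merges 667 nm channel intensity with signal to noise over triplicate slides.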 The settings on record: small-molecule microarray binding, higher = more signal.
Test [19] deals with Chordin-like protein 2 (CHRDL2). Kind of test: CHRDL2 small-molecule binders, primary screen, biochemical, small-molecule microarray, 635 nm fluorescence (AID 1126).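 Note: printed compound slides probed with Chrdl2 protein at 4 µg/mL for 1 h at 4 C; score merges 667 nm emission intensity with signal to noise over three replicate slides.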 The settings on record: small-molecule microarray binding, fluorescence 635 nm; higher = more signal.
The target in test [20] is Concanavalin-A (Canavalia ensiformis) (UniProt P02866). Kind of test: ConA small-molecule binders, primary screen, artefact control for SMM control protein annotation, biochemical, small-molecule microarray, Alexa647 label, 635 nm (AID 1127).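 Note: z combines 667 nm emission intensity with signal-to-noise across three replicate slides.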 The settings on record: ConA-A647 binding fluorescence, higher = more signal.
Chain of Concanavalin-A (Canavalia ensiformis) (P02866 whole entry, looked up): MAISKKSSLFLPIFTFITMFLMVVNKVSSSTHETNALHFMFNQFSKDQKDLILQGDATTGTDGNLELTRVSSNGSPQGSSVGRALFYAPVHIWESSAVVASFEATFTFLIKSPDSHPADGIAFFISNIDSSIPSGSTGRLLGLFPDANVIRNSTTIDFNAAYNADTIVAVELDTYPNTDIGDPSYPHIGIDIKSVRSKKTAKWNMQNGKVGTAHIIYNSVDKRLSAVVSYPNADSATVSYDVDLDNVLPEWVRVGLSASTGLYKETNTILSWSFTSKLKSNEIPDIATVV

Chain of Alpha-bungarotoxin (Bungarus multicinctus) (P60615 whole entry, looked up): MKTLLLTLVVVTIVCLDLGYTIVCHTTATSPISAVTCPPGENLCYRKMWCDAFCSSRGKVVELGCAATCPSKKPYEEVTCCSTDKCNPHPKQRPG
Chain of Albumin (Bos taurus) (P02769 whole entry, looked up): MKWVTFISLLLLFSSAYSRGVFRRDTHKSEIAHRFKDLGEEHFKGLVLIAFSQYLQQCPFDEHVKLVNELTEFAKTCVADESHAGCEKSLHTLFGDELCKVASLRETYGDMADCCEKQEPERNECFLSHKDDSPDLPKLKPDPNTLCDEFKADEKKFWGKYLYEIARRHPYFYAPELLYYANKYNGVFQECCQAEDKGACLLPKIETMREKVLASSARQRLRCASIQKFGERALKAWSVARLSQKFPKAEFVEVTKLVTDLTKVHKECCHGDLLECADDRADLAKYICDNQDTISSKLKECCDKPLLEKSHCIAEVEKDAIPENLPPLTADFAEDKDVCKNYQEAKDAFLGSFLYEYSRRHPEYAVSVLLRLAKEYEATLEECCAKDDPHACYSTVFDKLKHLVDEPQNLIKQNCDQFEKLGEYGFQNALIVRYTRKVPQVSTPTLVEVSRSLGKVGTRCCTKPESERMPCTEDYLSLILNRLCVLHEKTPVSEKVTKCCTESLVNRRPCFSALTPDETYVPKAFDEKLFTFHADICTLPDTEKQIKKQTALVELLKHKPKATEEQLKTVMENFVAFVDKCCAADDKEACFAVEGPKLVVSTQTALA
Chain of Torsin-1A-interacting protein 1 (Homo sapiens) (Q5JTV8 whole entry, looked up): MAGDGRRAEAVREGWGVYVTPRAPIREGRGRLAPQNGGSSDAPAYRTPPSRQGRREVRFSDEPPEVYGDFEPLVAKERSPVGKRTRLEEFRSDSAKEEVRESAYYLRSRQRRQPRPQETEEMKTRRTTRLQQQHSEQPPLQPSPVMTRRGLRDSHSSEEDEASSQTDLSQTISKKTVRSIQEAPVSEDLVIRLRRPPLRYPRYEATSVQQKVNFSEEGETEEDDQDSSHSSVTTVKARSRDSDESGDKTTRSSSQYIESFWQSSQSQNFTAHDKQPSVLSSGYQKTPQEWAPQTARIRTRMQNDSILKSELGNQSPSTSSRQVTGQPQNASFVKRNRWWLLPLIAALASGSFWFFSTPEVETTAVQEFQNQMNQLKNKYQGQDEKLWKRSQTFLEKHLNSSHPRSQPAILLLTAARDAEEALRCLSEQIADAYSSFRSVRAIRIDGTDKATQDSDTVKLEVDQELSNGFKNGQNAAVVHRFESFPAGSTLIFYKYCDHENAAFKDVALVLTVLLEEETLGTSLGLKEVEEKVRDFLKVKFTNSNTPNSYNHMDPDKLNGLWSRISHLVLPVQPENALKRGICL
Chain of Left-right determination factor 2 (Homo sapiens) (O00292 whole entry, looked up): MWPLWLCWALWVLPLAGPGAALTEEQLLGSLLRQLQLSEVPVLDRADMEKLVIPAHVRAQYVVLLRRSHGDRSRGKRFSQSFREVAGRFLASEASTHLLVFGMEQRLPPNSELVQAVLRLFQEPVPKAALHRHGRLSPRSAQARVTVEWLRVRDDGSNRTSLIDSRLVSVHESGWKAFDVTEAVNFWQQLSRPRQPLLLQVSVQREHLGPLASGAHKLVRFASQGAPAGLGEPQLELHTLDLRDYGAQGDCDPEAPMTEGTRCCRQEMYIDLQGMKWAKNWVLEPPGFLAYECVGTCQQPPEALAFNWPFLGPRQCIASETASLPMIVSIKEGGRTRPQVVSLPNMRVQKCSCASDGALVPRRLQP

On to `Cc1ccc(S[C@]2(C(=O)O)CC(=O)N(Cc3ccccc3C(F)(F)F)[C@@H]2c2ccc(CO)cc2I)cc1`, for which the composite z-score in [1] is 0.4; in test [3], -1.66; in test [4], -0.633; in [5], -0.711; in [6] it was -0.12; in test [7], -0.315. Further, the composite z-score was -0.322 in test [8]; -0.327 in test [9]; -0.247 in test [10]; 0.426 in test [11]; -0.0716 in test [13]; 0.0477 in test [14]. The composite z-score in test [15] was 0.502; in test [16], 1.74; in test [17], 1.51; in test [18], 0.406; in [19], -0.673; in test [20], -0.0929. The same compound returned a z-score in test [2] of -1.26. The composite Z-score in [12] was 0.286 (inactive).
For `COc1ccc([Si](C)(C)[C@H]2[C@H](CCn3cc([C@H](O)c4ccccc4)nn3)O[C@@]3(C(=O)N(C)c4ccccc43)[C@@H]2C)cc1`, the composite z-score is -0.455 in [1]; -0.759 in [3]; 0.418 in test [4]; 0.947 in test [5]; -0.119 in test [6]; -0.0793 in [7]. Besides, the composite z-score is -0.266 in test [8]; -0.773 in [9]; -0.909 in test [10]; 0.179 in test [11]; -0.0057 in test [13]; -0.0485 in test [14]. Also, the composite z-score in test [15] is 0.509; in test [16], 0.476; in test [17] it was -0.116; in test [18] it was 0.106; in test [19] it was -0.544; in test [20], -0.454. In test [2], this compound returned a z-score of -2.37. The composite Z-score in test [12] was 0.235 (inactive).
In the case of `N#Cc1ccc(C(O)C2C=CC3C(=O)N(c4ccccc4)C(=O)C3N2Nc2ccccc2F)cc1` (stereo not given), the composite z-score in test [1] was 1.29; in test [3], 0.262; in [4], 0.123; in [5], -0.564; in test [6], 0.0037; in [7], -0.218. For the same compound, the composite z-score in [8] was -0.376; in [9], 0.0448; in test [10] it was 0.175; in test [11], 1.01; in test [13] it was 0.173; in [14], -0.0771. The composite z-score is 0.675 in [15]; 1.99 in [16]; 0.555 in test [17]; 0.864 in [18]; -0.284 in test [19]; 0.883 in test [20]. The compound further had a z-score in [2] of -0.494. Also, the composite Z-score in test [12] was -0.187 (inactive).
In the case of `CO[C@H]1O[C@H](CO)[C@@H](OC(=O)Nc2ccc(Br)cc2)[C@@H]2OC(=O)[C@H](Cc3cccc(Br)c3)C/C=C/C[C@@H](Cc3cccc(Br)c3)C(=O)O[C@@H]12`, the composite z-score in test [1] was -0.852; in [3] it was -0.402; in test [4] it was 0.404; in test [5] it was 0.609; in test [6], -0.12; in test [7] it was -0.221. The composite z-score in test [8] is -0.1; in test [9] it was -0.284; in test [10] it was 0.386; in [11], 0.0911; in test [13] it was -0.0622; in test [14], -0.129. The composite z-score in test [15] is 0.275; in test [16], 0.112; in test [17], -0.0838; in test [18] it was -0.975; in [19], 0.0113; in test [20], 0.365. In [2], this compound yielded a z-score of -3.26. In addition, the composite Z-score in test [12] is 0.106 (inactive).
For the compound `COCCCNC(=O)[C@@]1(CCS(=O)(=O)c2ccccc2)N=C(c2ccc(OCCCO)cc2)O[C@H]1c1ccccc1N=[N+]=[N-]`, the composite z-score in [1] amounted to 1.48; in test [3], 0.169; in test [4], 1.55; in test [5] it was 0.001; in test [6], 0.127; in test [7], 0.204. Besides, the composite z-score is 1.36 in test [8]; 2.24 in test [9]; 1.67 in [10]; 0.955 in test [11]; 0.307 in [13]; -0.0316 in test [14]. Moreover, the composite z-score in [15] was 0.695; in test [16], 3.05; in [17] it was 0.743; in test [18], 1.3; in test [19] it was -0.154; in [20] it was 1.07. The z-score in [2] was -1.6. The composite Z-score in [12] is 0.164 (inactive).
